This passage reports growth results from PubChem BioAssay (NCI).

About 83,000 compounds went through this panel and 20% of them were active in at least one assay; those are over-represented in the sample as a whole.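 Cell lines were cultured in 96-well plates, exposed to a single compound concentration, and assessed for percent growth 48 hours later.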 Values without a mark were called inactive. Calls of active or inactive are those of the source. How the source made its calls: active means growth percent below 10; inactive means the rest.

Holding throughout (assay): NCI-60 one-dose screen, 48 h (100 = growth as untreated, 0 = no growth, -100 = all killed)
What all share (conditions): 10 µM unless noted

The subject of experiment [1] is T-47D breast.
Experiment [2] relates to BT-549 breast.
Experiment [3] deals with MDA-MB-435 melanoma.
For experiment [4], the system named is SW-620 colon.
The subject of experiment [5] is MCF7 breast.
The subject of experiment [6] is HCT-116 colon.
The test system of experiment [7] is HCC-2998 colon.
For experiment [8], the system named is KM12 colon.

As to `COc1cc2c3c(n(CCCNCC4CC4)c(=O)c2cc1OC)-c1cc2c(cc1C3=O)OCO2`, the growth in experiment [1] is 50.6%; in experiment [2] it was 66.1%; in experiment [3] it was 65%; in experiment [4], -20.1% (active); in experiment [5], -77.4% (active); in experiment [6], -85.1% (active). For the same compound, the figures for the growth in experiment [7] and in experiment [8] were 69.1% and 65.1%, respectively.

With `O=C1[C@H]2Cc3c([nH]c4ccccc34)[C@H](c3ccc(Cl)cc3)N2C(=O)CN1C1CCN(Cc2c(Cl)cccc2Cl)CC1`, the growth in experiment [1] is 62.5%; in experiment [2], 91.6%; in experiment [3] it was 77%; in experiment [4] it was 77%; in experiment [5] it was 19.1%; in experiment [6] it was 37.8%. The growth was 44.1% in experiment [7] and 72.5% in experiment [8].

For `O=C(N/N=C\c1ccc(Cl)cc1)c1ccc2nc(-c3ccc(Br)cc3)[nH]c2c1`, the growth in experiment [1] was 0.0838% (active); in experiment [2] it was 97.7%; in experiment [3], 3.54% (active); in experiment [4] it was -49.3% (active); in experiment [5] it was -33.2% (active); in experiment [6], -86.8% (active). Moreover, the growth in experiment [7] was -42.5% (active); in experiment [8], -23.2% (active).

As to `Cn1c(SC(C(=O)Nc2ccc(F)cc2)c2ccccc2)nc2ccccc2c1=O` (centres undefined), the growth in experiment [1] is 96%; in experiment [2] it was 102%; in experiment [3], 101%; in experiment [4], 105%; in experiment [5] it was 90.9%; in experiment [6], 95.3%. In addition, the growth was 98.3% in experiment [7] and 112% in experiment [8].

On to `Cc1cn(-c2cc(NC(=O)c3cncc(C#Cc4cnc5ccc(O[C@H]6CCOC6)nn45)c3)cc(C(F)(F)F)c2)cn1`, for which the growth is 98.2% in experiment [1]; 181% in experiment [2]; 76.5% in experiment [3]; 58.9% in experiment [4]; 44.6% in experiment [5]; 44.2% in experiment [6]. In addition, the growth in experiment [7] is 84.7%; in experiment [8] it was 21.9%.

In the case of `O=C(NCCCNc1cc(-c2cn(-c3ccccc3)nc2-c2cccc(O)c2)ccn1)Nc1cc(C(F)(F)F)cc(C(F)(F)F)c1`, the growth is 77.5% in experiment [1]; 84.9% in experiment [2]; 75.3% in experiment [3]; 94.2% in experiment [4]; 59.1% in experiment [5]; 51.2% in experiment [6]. Besides, the growth is 66.8% in experiment [7] and 58.1% in experiment [8].

`CN(c1ccc(F)cc1)S(=O)(=O)c1ccc(-c2cnc(C3CC3)o2)cc1`: the growth in experiment [1] was 54.1%; in experiment [2], 46.2%; in experiment [3] it was -26.2% (active); in experiment [4], 32.9%; in experiment [5], 23.7%; in experiment [6] it was 18.7%. Also, the growth was 22.3% in experiment [7] and 18.5% in experiment [8].

With `O=C(NNc1nc2cc(F)cc(F)c2n2cccc12)c1ncccn1`, the growth in experiment [1] is 3.06% (active); in experiment [2], 20.6%; in experiment [3], 24.6%; in experiment [4], 21.6%; in experiment [5], 9.91% (active); in experiment [6] it was 20.1%. In addition, the growth in experiment [7] is 51.9%; in experiment [8], 22.3%.

On to `COc1ccc(-c2nnc(SCc3ccc(O)c4ncccc34)o2)cc1`, for which the growth in experiment [1] is 27%; in experiment [2], 35.7%; in experiment [3], 24%; in experiment [4] it was 17.7%; in experiment [5], 14.9%; in experiment [6] it was 23.1%. For the same compound, the results for the growth in experiment [7] and in experiment [8] were 45.2% and 15.7%, respectively.

Consider `CC(C)(C)CC(C)(C)n1nnnc1C(Nc1ccccc1)c1cc2cccc3ccc4cccc1c4c32` (centres undefined), for which the growth was 55.7% in experiment [1]; 130% in experiment [2]; 83.6% in experiment [3]; 82.3% in experiment [4]; 61.6% in experiment [5]; 45.1% in experiment [6]. For the same compound, the results for the growth in experiment [7] and in experiment [8] were 90.8% and 86.7%, respectively.

Consider `CC(C)c1nn(-c2ccccc2)c(N2CCCCC2)c1/C=N/NC(N)=S`, for which the growth in experiment [1] was 66.8%; in experiment [2], 85.2%; in experiment [3], 97.5%; in experiment [4] it was 101%; in experiment [5] it was 75.7%; in experiment [6], 79.1%. Also, the growth in experiment [7] is 105%; in experiment [8], 103%.

As for `Nc1cc(F)ccc1NC(=O)c1ccc(NC(=O)C/C=C/c2cccnc2)cn1`, the growth in experiment [1] is 5.13% (active); in experiment [2], 25.3%; in experiment [3] it was 13.7%; in experiment [4], 10.6%; in experiment [5] it was 5.2% (active); in experiment [6], -13.2% (active). Moreover, the growth in experiment [7] was 15.5%; in experiment [8], 24.5%.

For the compound `COc1ccc(-c2nnc(SCc3ccc(O)c4ncccc34)n2-c2ccccc2)cc1`, the growth in experiment [1] is 18.9%; in experiment [2] it was 19.7%; in experiment [3] it was 14.3%; in experiment [4], 12.7%; in experiment [5] it was 5.08% (active); in experiment [6], 7.39% (active). For the same compound, the growth is 31.9% in experiment [7] and 15.6% in experiment [8].
